Screening data as filed in PubChem BioAssay.
In the library only some 12% were active in any assay of this set; here they are far more common.
HP1b binding inh = inhibitors of HP1-beta chromodomain binding to methylated histone tails | P83916 | AlphaScreen HP1-beta / biotin-H3K9me3 peptide binding | Potency, µM (doses to about 114 µM), for the others: at the highest dose activity change, negative = inhibition, hits mostly inhibitors | 390,000 tested, 0.56% active | AID 540317; further: nearly all actives have a fitted effect of over 70% in size
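Compound inhibition of the preformed complex between 50 nM HP1-beta and 50 nM biotinylated H3K9me3 peptide was read by AlphaScreen. Buffer was PBS pH 7.4 with 0.01% Tween-20. Incubations ran 30 min at room temperature, with 10 ug/mL donor/acceptor beads.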
L3MBTL1 inh = blocks human L3MBTL1; 230,000 tested, 0.66% active; AlphaScreen L3MBTL1–H3K9me1 peptide binding; Q9Y468; Potency, µM (doses to about 57.1 µM), without a hit: at the highest dose activity, negative = inhibition, hits mostly inhibitors; further: on the % scale 0 is the no-effect control and ±100 the full control effect; nearly all actives have a fitted effect of over 60% in size
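L3MBTL1 50 nM + b-AHA-H3(1-15)K9me1 75 nM, 30 min RT; compound added, 30 min RT; streptavidin donor/Ni-chelate acceptor beads 10 ug/mL each final, 30 min RT dark; AlphaScreen read.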
JMJD2A Tudor inh = blocks the human JMJD2A Tudor domain. Potency, µM (titrated, usually from 114 µM), for inactives: at the highest dose activity change, negative = inhibition, usual class: inhibitors. 390,000 tested, 4.4% active. AlphaScreen JMJD2A-Tudor / H3K4me3 peptide binding. O75164. AID 504339; further: on the % scale 0 is the no-effect control and ±100 the full control effect; nearly all actives have a fitted effect of over 50% in size
G9a block = inhibitors of human histone lysine methyltransferase G9a | G9a H3K9 monomethylation, AlphaScreen, 2 h | 350,000 tested, 8.8% active | Potency, µM (titrated, usually from 102 µM), without a hit: at the highest dose activity, negative = inhibition, actives largely listed as inhibitors | Q96KQ7 | AID 504332; further: on the % scale 0 is the no-effect control and ±100 the full control effect; nearly all actives have a fitted effect of over 75% in size
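Step 1: enzyme (final 20 nM) with compound, 15 min RT. Step 2: substrate peptide 500 nM and SAM 20 uM, 2 h RT. Step 3: anti-H3K9me1 antibody and AlphaScreen beads, 10 min, then plate read.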
Sfp inh = inhibitors of Bacillus subtilis Sfp phosphopantetheinyl transferase; Q9F4F7; 310,000 tested, 3.5% active; Potency, µM, for inactives: largest response in the series, negative = inhibition, most hits filed as inhibitors; Biochemical Sfp PPTase activity, qHTS;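 further: the enzyme is Sfp with the accession as filed and its product quenches rhodamine fluorescence; 0% = enzyme reaction without inhibitor and -100% = no enzyme wells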
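Sfp 15 nM + cpd, 15 min RT; start w/ rhodamine-CoA 5 uM, BHQ-2-YbbR 12.5 uM (final); 50 mM Hepes pH 7.6, 10 mM MgCl2, 0.01% NP-40, 0.01% BSA; read 525/598 nm at 0 and 30 min.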
BAZ2B inh = inhibitors of human BAZ2B bromodomain | AlphaScreen BAZ2B-H3K14Ac peptide displacement | Potency, µM (top dose mostly 114 µM), without a hit: top-dose activity change, negative = inhibition, usual class: inhibitors | 360,000 tested, 4.4% active | AID 504333; further: on the % scale 0 is the no-effect control and ±100 the full control effect; nearly all actives have a fitted effect of over 60% in size
Target sequence (Q9UIF8 whole entry, looked up): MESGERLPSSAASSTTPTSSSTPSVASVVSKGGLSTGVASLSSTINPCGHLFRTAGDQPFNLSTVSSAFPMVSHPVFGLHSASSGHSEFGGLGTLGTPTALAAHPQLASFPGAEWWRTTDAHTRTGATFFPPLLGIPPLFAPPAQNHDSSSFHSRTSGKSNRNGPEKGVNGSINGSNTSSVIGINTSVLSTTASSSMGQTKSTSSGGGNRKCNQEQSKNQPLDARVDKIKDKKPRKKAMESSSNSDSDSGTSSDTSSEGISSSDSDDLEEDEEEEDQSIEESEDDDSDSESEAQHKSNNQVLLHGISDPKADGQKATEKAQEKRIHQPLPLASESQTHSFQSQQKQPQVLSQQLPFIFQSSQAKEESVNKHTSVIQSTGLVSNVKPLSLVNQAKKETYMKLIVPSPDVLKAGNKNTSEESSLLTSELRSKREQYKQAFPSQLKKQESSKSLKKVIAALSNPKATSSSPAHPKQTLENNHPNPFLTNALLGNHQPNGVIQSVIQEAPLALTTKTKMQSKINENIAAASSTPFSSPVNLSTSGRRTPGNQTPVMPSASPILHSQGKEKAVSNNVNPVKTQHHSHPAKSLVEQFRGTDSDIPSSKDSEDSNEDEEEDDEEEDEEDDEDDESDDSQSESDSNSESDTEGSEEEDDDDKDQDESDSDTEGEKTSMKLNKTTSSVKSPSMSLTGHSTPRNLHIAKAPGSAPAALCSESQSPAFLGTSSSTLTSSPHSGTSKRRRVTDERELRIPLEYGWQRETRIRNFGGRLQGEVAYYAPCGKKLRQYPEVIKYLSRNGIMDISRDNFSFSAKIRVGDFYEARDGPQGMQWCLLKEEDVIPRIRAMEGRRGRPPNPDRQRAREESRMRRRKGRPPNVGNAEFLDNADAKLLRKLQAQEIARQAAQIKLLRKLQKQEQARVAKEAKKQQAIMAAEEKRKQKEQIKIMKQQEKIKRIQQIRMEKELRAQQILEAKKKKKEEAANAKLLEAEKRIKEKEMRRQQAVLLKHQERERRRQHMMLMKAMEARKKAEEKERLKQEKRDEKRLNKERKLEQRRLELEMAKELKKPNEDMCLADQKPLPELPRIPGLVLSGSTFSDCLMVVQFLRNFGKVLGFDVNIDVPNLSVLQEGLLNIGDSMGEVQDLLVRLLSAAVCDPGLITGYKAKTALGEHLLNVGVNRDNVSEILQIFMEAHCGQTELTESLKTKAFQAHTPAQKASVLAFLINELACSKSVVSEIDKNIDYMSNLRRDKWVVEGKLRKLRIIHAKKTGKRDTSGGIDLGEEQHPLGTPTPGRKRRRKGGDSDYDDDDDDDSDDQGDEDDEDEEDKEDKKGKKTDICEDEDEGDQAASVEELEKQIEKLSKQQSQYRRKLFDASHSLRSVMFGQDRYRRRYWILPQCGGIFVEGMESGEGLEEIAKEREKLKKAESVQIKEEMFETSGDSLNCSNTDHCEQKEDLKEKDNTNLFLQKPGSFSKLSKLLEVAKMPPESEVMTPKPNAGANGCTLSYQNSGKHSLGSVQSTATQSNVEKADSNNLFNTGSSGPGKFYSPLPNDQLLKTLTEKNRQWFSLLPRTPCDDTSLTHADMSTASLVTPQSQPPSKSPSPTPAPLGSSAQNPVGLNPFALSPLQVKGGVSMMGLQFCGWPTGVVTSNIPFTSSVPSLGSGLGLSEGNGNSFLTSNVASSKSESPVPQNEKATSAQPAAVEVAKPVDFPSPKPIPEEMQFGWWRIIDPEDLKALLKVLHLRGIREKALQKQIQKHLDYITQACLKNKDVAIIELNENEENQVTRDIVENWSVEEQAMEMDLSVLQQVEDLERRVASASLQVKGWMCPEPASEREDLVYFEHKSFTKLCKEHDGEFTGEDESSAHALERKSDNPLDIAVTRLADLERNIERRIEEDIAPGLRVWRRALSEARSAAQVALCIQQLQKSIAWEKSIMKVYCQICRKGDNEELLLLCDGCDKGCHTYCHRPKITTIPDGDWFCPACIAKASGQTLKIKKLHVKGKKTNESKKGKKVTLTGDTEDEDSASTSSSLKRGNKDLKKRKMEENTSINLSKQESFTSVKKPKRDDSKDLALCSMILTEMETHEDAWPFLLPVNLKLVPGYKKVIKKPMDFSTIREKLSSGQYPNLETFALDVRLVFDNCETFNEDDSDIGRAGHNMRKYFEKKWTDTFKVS
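Complex of BAZ2B and biotin-H3K14Ac (50 nM apiece) forms over 30 min at RT, then faces library compounds up to 110 uM for another 30 min; AlphaScreen beads added, 20 min dark incubation, luminescence read.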
* hit, by the source's call; ? = inconclusive; . = no result shown; [ ] = dose if it differs, or a comment. The call rests on the fitted dose curve; in most records, active means well fitted curve in the direction sought with a large enough effect; inconclusive means small, poorly fitted or top-dose-only effect, or another doubt; inactive means no such curve, though single readings can be large; an effect the other way counts as inactive or inconclusive. Potency means the concentration at half of the fitted maximal effect.

SMILES	HP1b binding inh	L3MBTL1 inh	JMJD2A Tudor inh	G9a block	Sfp inh	BAZ2B inh
COc1cccc(CNCCO)c1OCc1ccccc1	17%	65%	-11%	-9%[59 µM]	-15%	-5%
O=C(COc1ccccc1)NS(=O)(=O)c1ccccc1	31%	.	-6%	3.5µM*	20%	-16%
CCOc1cc(/C=C2\C(=O)NN(c3ccccc3)C2=O)cc([N+](=O)[O-])c1O	40µM*	.	50µM*	32µM*	0%	?
C/C(=C/CCC(C)C1CCC2(C)C3CCC4C(C)(C)C(=O)CCC4(C)C3=CCC12C)C(=O)O (stereo not given)	.	.	.	5%[59 µM]	-5%	50µM*
O=C(COC(=O)c1ccccn1)c1ccc(Br)cc1	18%	?	28µM*	50µM*	19%	25µM*
COc1cc(-c2n[nH]c(=S)n2C(C)c2ccccc2)cc(OC)c1OC (stereo not given)	32%	31%	13µM*	.	0%	-1%
COC(=O)CCC(=O)OC1(C)C(=O)C2=CN(CCCCO)C(c3ccc(OC)cc3)=CC2=C(Br)C1=O (stereo not given)	.	-18%	.	35µM*	-18%	?
COc1cc(OC)c(NC(=O)NCCn2nnc3cc(S(=O)(=O)N(C)C)ccc32)cc1Cl	13%	.	-10%	2%[59 µM]	.	-10%
CC(=O)c1ccc(OCC(=O)NCC2(N3CCCCC3)CCCCC2)cc1	13%	1%	-15%	-10%	9%	-1%
Cc1cccc2nc(-c3ccccn3)c(Nc3ccccc3)n12	5%	.	40µM*	3%[59 µM]	.	8.9µM*
CNCCc1ccccn1	?	3%	?	5%[21.5 µM]	-24%	?
CC(=O)N1CCN(c2ccc(NC(=O)c3ccc(C(C)(C)C)cc3)cc2)CC1	2%	-13%	-28%	11µM*	-17%	-8%
c1nc(NCc2ccc3c(c2)OCO3)c2cc(-c3ccoc3)ccc2n1	12%	-6%	-23%	0%[12.7 µM]	.	50µM*
CC1C(=O)N2CCCc3cc(S(=O)(=O)Nc4ccc(Br)cc4F)cc1c32 (stereo not given)	14%[57 µM]	.	-13%	2%[59 µM]	.	7%
CC(C)c1ccc(N2C(=O)CSC23C(=O)N(C)c2ccccc23)cc1 (stereo not given)	5%	.	-10%	-44%[59 µM]	.	-19%
CCC(C)NC(=S)Nc1ccc(F)cc1 (stereo not given)	41%	.	11%	50µM*	-2%	3%
Cc1ccc(NC(=O)CCn2c(=S)oc3ccccc32)cc1	55%	.	-3%	-25%	4%	-15%
Cc1nn(C)cc1C(=O)NNC(=S)Nc1ccccc1	35%	7%	-18%	?	11%	7%[57.1 µM]
O=C(Nc1cccc(C(F)(F)F)c1)c1cccc(NS(=O)(=O)c2ccc(O)c(C(=O)O)c2)c1	-1%	.	56µM*	?	9%	-18%
CC(C)C[C@@H](C(=O)O)N(Cc1cccc(CN([C@@H](CC(C)C)C(=O)O)S(C)(=O)=O)c1)S(C)(=O)=O	57%	11%	-23%	?	6%	-10%
CC(=O)c1ccc(N2CCN(c3ncnc4c3cnn4-c3cc(Cl)ccc3C)CC2)cc1	16%	.	-15%	6%[59 µM]	.	1%
CCCc1ccc(-c2cc(NC(=O)CSc3n[nH]c(N)n3)n(-c3ccccc3)n2)cc1	13%	.	-28%	2%	14%	?
COc1ccc(N2CCN(C(=O)c3sc4nc5n(c(=O)c4c3C)CCC5)CC2)cc1	48%	.	-13%	5%[59 µM]	.	4%
COc1cc(CNCc2ccccn2)ccc1OCC(N)=O	21%	?	50µM*	2.2µM*	89µM*	14µM*
Cc1ccc(C2=NOC(=O)/C2=C\C=C\c2ccccc2)cc1	-30%	-27%	50µM*	2.8µM*	28µM*	35µM*
SMILES	HP1b binding inh	L3MBTL1 inh	JMJD2A Tudor inh	G9a block	Sfp inh	BAZ2B inh
O=c1c2sc3ccccc3c2n(Cc2ccccc2F)c(=O)n1CCc1ccccc1	38%	.	-12%	1%[59 µM]	.	-7%
NCCCCCc1cnc[nH]1	.	.	.	-4%[59 µM]	-22%	.
O=c1c2oc3ccccc3c2n(Cc2ccccc2Cl)c(=O)n1Cc1ccco1	4%	.	-3%	-42%[59 µM]	.	-37%
CC(C)CCNCC(O)CON=C1c2ccccc2-c2ccccc21 (stereo not given)	44%	7%	-9%	-23%	35µM*	-34%
Cc1ccc2c(CSc3nnc(C4CC4)n3N)cc(=O)oc2c1C	16%	6%	-10%	-18%[59 µM]	3%	.
COC(=O)N/N=C/c1cn(Cc2ccccc2F)c2ccccc12	11%	-7%	-23%	-4%[12.7 µM]	-7%	?
CCOc1ccc(-c2c(C)nn3c(C)c(C(=O)NCC(C)c4ccccc4)cnc23)cc1OCC (stereo not given)	?	.	-32%	0%[59 µM]	.	?
CN(C)c1ccc(NC(=O)N2CCOCC2)cc1	-12%	-27%	?	4µM*	40µM*	?
COc1ccc(NC(=O)Cn2nnc(-c3nc(-c4ccncc4)no3)c2N)cc1OC	47%	.	5%	?	.	-15%
Cn1c(C(=O)N2CCc3ccccc3C2)cc2oc3ccccc3c21	?	9%[11.4 µM]	79µM*	?	-13%	?
Cc1cc(C)cc(N2CCn3c2nc2c3c(=O)n(Cc3ccc(Cl)cc3)c(=O)n2C)c1	26%	.	-13%	-22%[59 µM]	.	-2%
COc1ccc(C(=O)N2CCN(C(=O)COc3ccccc3)CC2)cc1OC	28%	.	8%	4%[59 µM]	.	-2%
O=C1c2ccccc2NC(c2cccc([N+](=O)[O-])c2)N1CCc1ccccc1 (stereo not given)	-12%	.	?	45µM*	6%	?
O=C(O)c1ccc(/C=N/NC(=O)c2ccc(CN3c4cccc5cccc(c45)S3(=O)=O)cc2)cc1	-6%	.	?	-4%[59 µM]	-15%	50µM*
COc1cc(-c2nc(CN3CCN(C(=O)c4ccco4)CC3)c(C)o2)ccc1F	22%	.	-31%	-5%	8%	?
